Rows were chosen to be rich in hits. Some 3.1% of all compounds tested hit in one or more screens of this group.
EPAC1 agonist = Validation qHTS for agonist of cAMP-regulated guanine nucleotide exchange factor 3 (EPAC1). Potency, µM, actives largely listed as activators. EPAC1 Rap1b BODIPY-GDP exchange, fluorescence. Rap guanine nucleotide exchange factor 3 (Homo sapiens), O95398. AID 1645883, 2021. 16,000 compounds, 1% hits; further: nearly all actives have a fitted effect of over 70% in size
EPAC2 ant val = Validation qHTS for antagonist of cAMP-regulated guanine nucleotide exchange factor 4 (EPAC2) | Rap guanine nucleotide exchange factor 4 (Homo sapiens), Q8WZA2 | EPAC2 Rap1B BODIPY-GDP exchange, fluorescence | Potency, µM (titrated, usually from 112 µM), hits mostly inhibitors | 16,000 compounds, 1.7% hits | AID 1645886, 2021; further: nearly all actives have a fitted effect of over 40% in size
Target sequence (Q8WZA2 whole entry, looked up): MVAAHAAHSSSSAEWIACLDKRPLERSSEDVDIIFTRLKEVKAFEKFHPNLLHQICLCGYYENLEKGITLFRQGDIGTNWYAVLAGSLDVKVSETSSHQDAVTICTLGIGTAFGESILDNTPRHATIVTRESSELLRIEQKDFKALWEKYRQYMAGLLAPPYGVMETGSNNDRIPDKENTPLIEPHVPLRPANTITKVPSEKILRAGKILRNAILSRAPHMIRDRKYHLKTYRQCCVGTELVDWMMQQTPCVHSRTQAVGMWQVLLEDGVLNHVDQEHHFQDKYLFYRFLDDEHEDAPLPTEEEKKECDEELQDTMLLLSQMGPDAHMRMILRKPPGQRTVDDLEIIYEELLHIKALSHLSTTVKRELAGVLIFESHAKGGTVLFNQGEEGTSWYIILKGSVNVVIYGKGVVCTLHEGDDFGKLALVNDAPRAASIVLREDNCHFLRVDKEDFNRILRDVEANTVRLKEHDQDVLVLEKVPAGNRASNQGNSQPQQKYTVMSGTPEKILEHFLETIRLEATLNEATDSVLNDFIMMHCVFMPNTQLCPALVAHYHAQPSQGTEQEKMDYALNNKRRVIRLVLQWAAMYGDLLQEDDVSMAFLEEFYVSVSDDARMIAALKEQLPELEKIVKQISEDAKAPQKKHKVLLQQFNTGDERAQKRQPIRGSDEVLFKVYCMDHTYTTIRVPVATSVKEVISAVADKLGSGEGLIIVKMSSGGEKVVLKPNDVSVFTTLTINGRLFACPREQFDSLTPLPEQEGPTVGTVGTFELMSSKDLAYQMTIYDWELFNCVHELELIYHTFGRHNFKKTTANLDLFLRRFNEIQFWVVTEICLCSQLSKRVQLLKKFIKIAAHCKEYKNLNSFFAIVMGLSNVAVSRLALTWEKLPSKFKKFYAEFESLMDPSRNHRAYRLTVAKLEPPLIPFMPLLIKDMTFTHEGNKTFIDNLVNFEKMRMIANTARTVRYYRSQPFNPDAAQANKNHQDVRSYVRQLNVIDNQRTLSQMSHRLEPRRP
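Fluorescent exchange read-out: 100 nM EPAC2 with 250 nM RAP1B–BODIPY-GDP and 50 uM GDP; BODIPY-GDP release lowers fluorescence. Read at 480/540 nm every 5 min for 30 min at room temperature; normalized to 6.5 mM cAMP.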
Of the large screens only hits and unclear results are named; the others gave an inactive call; ! = not active in a repeat. The call rests on the fitted dose curve; in most records, active means well fitted curve in the direction sought with a large enough effect; inconclusive means small, poorly fitted or top-dose-only effect, or another doubt; inactive means no such curve, though single readings can be large; an effect the other way counts as inactive or inconclusive.

COc1ccc2c(c1)OCC(Cc1ccc(OC)c(OC)c1)C2O (stereo not given)	EPAC2 ant val inconclusive
Cc1cnc(-n2ncc(C(=O)NCCc3cccnc3)c2C)nc1-c1cccs1	EPAC2 ant val inconclusive
COc1ccc2c(c1)-c1nc(-n3ncc(C(=O)NCc4cccnc4)c3C3CC3)ncc1CC2	none
Cc1ccn(CCC(=O)NCC2Cc3cc(Cl)cc(-c4ccc5[nH]ccc5c4)c3O2)n1 (stereo not given)	none
COc1cccc(-c2nc(NCc3ccccc3OC)c3ccccc3n2)c1	EPAC1 agonist inconclusive
COC(=O)c1ccc(CN2CCOc3ccc(CN4CCC(O)(c5cccnc5)CC4)cc3C2)cc1	none
CC(C)(O)C#Cc1ccc(C(=O)NCCN2Cc3ccccc3OC(c3ccccc3F)C2)o1 (stereo not given)	EPAC2 ant val inconclusive
CCCCCCCCCC[n+]1ccc(/C=C/c2c(C)[nH]c3ccccc23)cc1	EPAC1 agonist 25.1µM
COc1cc([C@@H]2c3cc4c(cc3[C@@H](O[C@@H]3O[C@@H]5CO[C@@H](C)O[C@@H]5[C@H](O)[C@@H]3O)[C@H]3COC(=O)[C@H]23)OCO4)cc(OC)c1O	none
CCCCCCCCCCCCCCCC[N+](C)(C)Cc1ccccc1	EPAC2 ant val 79.4µM
Oc1ccc(/C=C\c2cc(O)cc(O)c2)cc1	EPAC2 ant val 28µM
Clc1ccc(C(c2ccccc2Cl)C(Cl)Cl)cc1 (stereo not given)	EPAC1 agonist inconclusive, EPAC2 ant val 14µM!
O=C1C=CC(=C(c2ccc(O)cc2)c2ccc(O)cc2)C=C1	EPAC1 agonist 100µM, EPAC2 ant val inconclusive
COc1cc([C@@H]2c3cc4c(cc3C(O[C@@H]3O[C@@H]5COC(c6cccs6)O[C@H]5[C@H](O)[C@H]3O)C3COC(=O)[C@@H]32)OCO4)cc(OC)c1O (stereo not given in full)	EPAC1 agonist inconclusive
CC(C)(C)NC(=O)[C@H]1CN(Cc2cccnc2)CCN1C[C@@H](O)C[C@@H](Cc1ccccc1)C(=O)N[C@H]1c2ccccc2C[C@H]1O	EPAC2 ant val 25µM
Cc1cc2nc3c(=O)[nH]c(=O)nc-3n(C[C@H](O)[C@H](O)[C@H](O)COP(=O)(O)OP(=O)(O)OC[C@H]3O[C@@H](n4cnc5c(N)ncnc54)[C@H](O)[C@@H]3O)c2cc1C	EPAC1 agonist 112µM
CCCCC[C@H](O)CC[C@H]1[C@H](O)CC(=O)[C@@H]1CCCCCCC(=O)O	none
O=C(/C=C/c1ccc(O)cc1)c1ccc(O)cc1O	EPAC2 ant val inconclusive
C/C1=C2N=C(/C=C3N=C(/C(C)=C4\[N-]C(C(CC(N)=O)C4(C)CCC(=O)NCC(C)OP(=O)([O-])OC4C(CO)OC(n5cnc6cc(C)c(C)cc65)C4O)C4(C)N=C1C(CCC(N)=O)C4(C)CC(N)=O)C(CCC(N)=O)C\3(C)C)C(CCC(N)=O)C/2(C)CC(N)=O.[CH3-].[Co+3] (stereo not given)	EPAC2 ant val 10µM
COc1ccc(-c2nc3cnc(N4CCNCC4)nc3n(Cc3cccc(OC)c3)c2=O)cc1	EPAC1 agonist inconclusive
CCC(=O)NCc1nc(-c2cccc(NC(=O)c3ccc(C)s3)c2)oc1C	none
COC[C@H](c1ccc(C(F)(F)F)cc1)N1CCN(C2(C)CCN(C(=O)c3c(C)ncnc3C)CC2)C[C@H]1C	none
O=c1cc(O)cc(/C=C/c2ccc(O)c(O)c2)o1	none
CC1(COc2ccc(CC3SC(=O)NC3=O)cc2)CCCCC1 (stereo not given)	EPAC2 ant val 50µM!
CCOC(=O)[C@H](CS)NCCN[C@@H](CS)C(=O)OCC	none
CCCCC[C@H](O)/C=C/[C@H]1[C@H](O)CC(=O)[C@@H]1C/C=C\CCCC(=O)O	none
Cc1ccc(C(=O)Nc2ccc(S(=O)(=O)O)c3cc(S(=O)(=O)O)cc(S(=O)(=O)O)c23)cc1NC(=O)c1cccc(NC(=O)Nc2cccc(C(=O)Nc3cc(C(=O)Nc4ccc(S(=O)(=O)O)c5cc(S(=O)(=O)O)cc(S(=O)(=O)O)c45)ccc3C)c2)c1	EPAC1 agonist 89µM!
O=C(c1csnn1)N1CCC2(CC1)CN(c1ccccc1)C2	none
COc1ccc2c(c1)OCC(Cc1ccc(OC)c(OC)c1)C2=O (stereo not given)	EPAC1 agonist inconclusive, EPAC2 ant val 45µM
COc1ccccc1CNc1nc(-c2ccc(N(C)C)cc2)nc2ccccc12	EPAC1 agonist inconclusive
COC(=O)N1CCC2(CC1)CCN(c1cccc(-c3ccccc3)c1)CC2	EPAC1 agonist 100µM
O=c1c(-c2ccc(Cl)cc2)nc2cncnc2n1Cc1ccccc1	EPAC1 agonist inconclusive
CCCCC[C@H](O)/C=C/[C@H]1[C@H](O)CC(=O)[C@@H]1CCCCCCC(=O)O	EPAC2 ant val 14µM!
O=C(Nc1ccc(Oc2ccc(Cl)cc2)c(Cl)c1)c1cc(I)cc(I)c1O	EPAC1 agonist 100µM
COc1cc(C(=O)NS(=O)(=O)c2ccccc2C)ccc1Cc1cn(C)c2ccc(NC(=O)OC3CCCC3)cc12	EPAC2 ant val 79µM
Cc1cccc2c(Nc3ccc4c(c3)OCO4)nc(CN3CCC(N4CCCCC4)CC3)nc12	none
COC(=O)C1=C(C)NC(C)=C(C(=O)OC)C1c1ccccc1[N+](=O)[O-]	EPAC2 ant val inconclusive
COc1cccc(Cn2c(=O)c(-c3cccs3)nc3cnc(Nc4cccc(OC)c4)nc32)c1	EPAC1 agonist 112µM
Clc1ccc(C(Cn2ccnc2)OCc2c(Cl)cccc2Cl)c(Cl)c1 (stereo not given)	EPAC1 agonist 40µM!, EPAC2 ant val inconclusive
Cc1oc(-c2ccccc2NC(=O)C2CCC2)nc1CNC(=O)c1cccc(C(F)(F)F)c1	none
CC(=O)Oc1ccc2c(c1C(C)C)CCC1C(C)(C)CCC[C@@]21C (stereo not given in full)	EPAC1 agonist 100µM
Cc1onc(-c2c(F)cccc2Cl)c1C(=O)N[C@@H]1C(=O)N2[C@@H]1SC(C)(C)[C@@H]2C(=O)O	none
COc1cc2c(cc1OC)C(=O)N(C)CC2	none
CCCCCCCCCCCCCCCC[N+](C)(C)CC	EPAC2 ant val 56.2µM
Cc1nc2cnc(N(C)C)nc2n(Cc2cccs2)c1=O	none
Cc1cc(-c2ccnc(-n3ncc(C(=O)NCC4COCCO4)c3C)n2)c(C)s1 (stereo not given)	none
C[C@@H]1[C@H](O)[C@@H](C)/C=C/C=C\C=C\C=C\C=C\C=C\C=C\[C@H](O[C@@H]2O[C@H](C)[C@@H](O)[C@H](N)[C@@H]2O)C[C@@H]2O[C@](O)(C[C@@H](O)C[C@@H](O)[C@H](O)CC[C@@H](O)C[C@@H](O)CC(=O)O[C@H]1C)C[C@H](O)[C@H]2C(=O)O (stereo in doubt)	none
CCN(CC)CCNC(=O)c1cnn(-c2nccc(-c3cc4ccccc4o3)n2)c1C	none
CO[C@H]1C=CO[C@@]2(C)Oc3c(C)c(O)c4c(O)c(c(/C=N/N5CCN(C6CCCC6)CC5)c(O)c4c3C2=O)NC(=O)/C(C)=C\C=C[C@H](C)[C@H](O)[C@@H](C)[C@@H](O)[C@@H](C)[C@H](OC(C)=O)[C@@H]1C	EPAC2 ant val inconclusive
COc1ccc(-c2oc3ccccc3c(=O)c2O)cc1OC	none
Oc1ccc(/C=C/c2cc(O)cc(O)c2)cc1	EPAC1 agonist inconclusive, EPAC2 ant val 50µM!
CC(C)C(=O)OCC(=O)[C@@]12O[C@H](C3CCCCC3)O[C@@H]1C[C@H]1[C@@H]3CCC4=CC(=O)C=C[C@]4(C)[C@H]3[C@@H](O)C[C@@]12C	none
O=C(c1cccc(F)c1)N1CCC2(CC1)CCN(c1cccc(-c3ccccc3)c1)CC2	none
Cc1sc(N)c(C(=O)c2cccc(C(F)(F)F)c2)c1C	EPAC2 ant val 56µM

Screening data (PubChem)
